From PubChem BioAssay (NCI) come the findings set out here.

Molecules are shown by their SMILES. The panel holds about 79,000 compounds, 15% with a hit somewhere; the sample as a whole holds those more often. A number with no mark means an inactive call. Activity calls are given as the source filed them. Rule as the data show it: active = growth inhibition above about 70%; inactive = the rest.

The nature of the first assay: NCI Yeast Anticancer Drug Screen. Data for the sgs1 mgt1 strain (AID 161).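 Also: 0% = growth of cultures given vehicle only.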 As to conditions: S. cerevisiae sgs1 mgt1 strain, at 50.0 µM, hits give high values. An outline of the steps: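 Genetically altered yeast, compound exposure, growth inhibition relative to vehicle.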
Consider `COc1ccc(NC(=O)CSc2nc(C)nc3c2sc(=S)n3-c2ccccc2)cc1`, for which the growth inhibition was 2.95%.

As for `CCN(CC)Cc1ccccc1COC(=O)c1ccc(OC)cc1`, the growth inhibition was 14.8%.

On to `c1ccc(-c2c(-c3cccs3)[nH]c(-c3cccs3)c2-c2ccccn2)nc1`, for which the growth inhibition is 45.7%.

Consider `N#CCCNC1CCCCC1`, for which the growth inhibition is 2.5%.

Turning to `CCC(=O)NC(OCC1(CC)COC1)(C(F)(F)F)C(F)(F)F`, the growth inhibition was -37.1%.

As for `COc1cc(OC)c(NC(=O)/C=C/c2ccccc2)cc1Cl`, the growth inhibition was 7.85%.

Turning to `CCOC(=O)c1nc2ccc(C(F)(F)F)cc2[nH]c1=O`, the growth inhibition is -17.4%.

`Cn1c(=O)oc2cc(C(O)CN3CCN(Cc4ccccn4)CC3)c(Cl)cc21` (stereo not given): the growth inhibition is -4.5%.

On to `CN1C(CC(=O)c2ccccc2)CCCC1CC(O)c1ccccc1` (stereo not given), for which the growth inhibition was 25.4%.

For `O=C(O)CCC(CCC(=O)O)(C(=O)O)c1ccccc1`, the growth inhibition is -8.75%.

On to `COC1OC(CI)C(OC(=O)c2ccccc2)C(OC(=O)c2ccccc2)C1OC(=O)c1ccccc1` (stereo not given), for which the growth inhibition is 10.2%.

Regarding `CC1(C)N=C(N)N=C(N)N1c1cccc(/C=C/c2ccc([N+](=O)[O-])cc2)c1`, the growth inhibition is -6.1%.

With `Cc1ncc([N+](=O)[O-])cc1C(=O)O`, the growth inhibition is -0.75%.

As to `O=C(c1ccccc1)C1(c2ccccc2)C(C(=O)c2ccccc2)(c2ccccc2)S1(=O)=O` (stereo not given), the growth inhibition is -8.05%.

On to `CCCCCC/C(C)=N/O`, for which the growth inhibition is 0.8%.

Consider `CC(OC1CC(=O)CC2C(=O)C=CC(=O)C12)c1ccccc1` (stereo not given), for which the growth inhibition is 26.3%.

For the molecule `C/C=C(\C)C(=O)N/N=C\C=C\c1ccccc1`, the growth inhibition is 0.95%.

`CN(C)OC(=O)Nc1cccc([N+](=O)[O-])c1`: the growth inhibition was 14.1%.

As for `O=S(=O)(Nc1cccc(Cl)c1)c1ccc(Cl)cc1`, the growth inhibition was 99.8% (active).

With `BrCCC1(CCBr)CCCCC1`, the growth inhibition is 44.6%.

As to `CN(C)CCCCCCNCCC#N`, the growth inhibition is -8.4%.

With `COC(=O)c1ccc(C(=O)OC)c2nc3cc(C)ccc3nc12`, the growth inhibition is -16.2%.

Consider `COc1ccc(C(=O)c2ccc(OC)c3ccccc23)c2ccccc12`, for which the growth inhibition is -1.2%.

As for `CC1C=CCCC1COC(=O)C(=O)OCC1CC=CCC1C` (stereo not given), the growth inhibition was 28.1%.

As to `CCN(CC)c1ncnc2n[nH]nc12`, the growth inhibition is -18%.

Consider `COC1(OC)C(c2ccc(Cl)cc2)C(C#N)(C#N)C1(OC)OC` (stereo not given), for which the growth inhibition is -14.2%.

Consider `Cc1cc(Br)cc(C)c1NC(=O)C(=O)C1C(=O)C(CC2C(=O)c3ccccc3C2=O)C(=O)CC1(C)C` (stereo not given), for which the growth inhibition is 0.75%.

Take `CCN(CC)CCCNc1ncnc2onc(C)c12`: the growth inhibition was 2.2%.

In the case of `CC(C)CC(CCl)Cc1nc2ccccc2[nH]1` (stereo not given), the growth inhibition is 39.8%.

With `COc1ccc(OCOCOc2ccc(OC)cc2)cc1`, the growth inhibition was 12.2%.

With `CCN(CC)Cc1cc(N)cc(N=Nc2ccc3c(c2)c2ccccc2n3CC)c1O`, the growth inhibition was 12.4%.

As to `CCOC(=O)CNC(=O)NC`, the growth inhibition was -6.75%.

Take `S=P(c1ccccc1)(c1ccccc1)C(P(c1ccccc1)c1ccccc1)P(c1ccccc1)c1ccccc1`: the growth inhibition is 46.1%.

As to `c1ccc(N2CCN(c3ccccn3)CC2)nc1`, the growth inhibition was 2.5%.

`O=C(Nc1nc(C23CC4CC(CC(C4)C2)C3)cs1)c1cc2cc([N+](=O)[O-])ccc2oc1=O`: the growth inhibition was -14.8%.

Consider `CCCCCCC(O)CCCCCCCCCCCO` (stereo not given), for which the growth inhibition is 1.05%.

As to `O=C(Cc1ccccc1)Nc1ccc([N+](=O)[O-])cc1Cl`, the growth inhibition was 23.4%.

Turning to `CNC(=O)CCC(=O)O`, the growth inhibition is -7.5%.

`OC1(c2ccc(-c3ccc(-c4ccc(C5(O)C(c6ccccc6)=C(c6ccccc6)C(c6ccccc6)=C5c5ccccc5)cc4)cc3)cc2)C(c2ccccc2)=C(c2ccccc2)C(c2ccccc2)=C1c1ccccc1`: the growth inhibition was 6.8%.

As to `Cc1cc(Br)c2c(c1N)C(=O)c1ccccc1C2=O`, the growth inhibition was 31.4%.

The next assay can be described thus: NCI Yeast Anticancer Drug Screen. Data for the cln2 rad14 strain (AID 165).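 Also: 0% = growth equal to vehicle treated cultures.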 As to conditions: S. cerevisiae cln2 rad14 strain, at 50.0 µM, hits give high values. A digest of the protocol:
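cln2 rad14 yeast strain; compound exposure; growth inhibition read vs vehicle controls.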
For `COc1ccc(NC(=O)CSc2nc(C)nc3c2sc(=S)n3-c2ccccc2)cc1`, the growth inhibition is 2.65%.

`CCN(CC)Cc1ccccc1COC(=O)c1ccc(OC)cc1`: the growth inhibition is -15.2%.

For `c1ccc(-c2c(-c3cccs3)[nH]c(-c3cccs3)c2-c2ccccn2)nc1`, the growth inhibition was -29.4%.

Regarding `N#CCCNC1CCCCC1`, the growth inhibition is -14.3%.

For `CCC(=O)NC(OCC1(CC)COC1)(C(F)(F)F)C(F)(F)F`, the growth inhibition is 2.75%.

As to `COc1cc(OC)c(NC(=O)/C=C/c2ccccc2)cc1Cl`, the growth inhibition is -21.4%.

Turning to `CCOC(=O)c1nc2ccc(C(F)(F)F)cc2[nH]c1=O`, the growth inhibition is -47.2%.

As for `Cn1c(=O)oc2cc(C(O)CN3CCN(Cc4ccccn4)CC3)c(Cl)cc21` (stereo not given), the growth inhibition was 2.45%.

As to `CN1C(CC(=O)c2ccccc2)CCCC1CC(O)c1ccccc1` (stereo not given), the growth inhibition was 40.4%.

As to `O=C(O)CCC(CCC(=O)O)(C(=O)O)c1ccccc1`, the growth inhibition was -42.1%.

For `COC1OC(CI)C(OC(=O)c2ccccc2)C(OC(=O)c2ccccc2)C1OC(=O)c1ccccc1` (stereo not given), the growth inhibition is 15.2%.

For the molecule `CC1(C)N=C(N)N=C(N)N1c1cccc(/C=C/c2ccc([N+](=O)[O-])cc2)c1`, the growth inhibition is -43%.

As to `Cc1ncc([N+](=O)[O-])cc1C(=O)O`, the growth inhibition is -7.1%.

On to `O=C(c1ccccc1)C1(c2ccccc2)C(C(=O)c2ccccc2)(c2ccccc2)S1(=O)=O` (stereo not given), for which the growth inhibition was -38.8%.

For `CCCCCC/C(C)=N/O`, the growth inhibition is 4.85%.

Take `CC(OC1CC(=O)CC2C(=O)C=CC(=O)C12)c1ccccc1` (stereo not given): the growth inhibition is 20.6%.

For the molecule `C/C=C(\C)C(=O)N/N=C\C=C\c1ccccc1`, the growth inhibition is -44.8%.

Consider `CN(C)OC(=O)Nc1cccc([N+](=O)[O-])c1`, for which the growth inhibition is -82.8%.

As to `O=S(=O)(Nc1cccc(Cl)c1)c1ccc(Cl)cc1`, the growth inhibition is 99.6% (active).

Turning to `BrCCC1(CCBr)CCCCC1`, the growth inhibition is 24.9%.

Turning to `CN(C)CCCCCCNCCC#N`, the growth inhibition is -8.85%.

In the case of `COC(=O)c1ccc(C(=O)OC)c2nc3cc(C)ccc3nc12`, the growth inhibition was 10.1%.

`COc1ccc(C(=O)c2ccc(OC)c3ccccc23)c2ccccc12`: the growth inhibition is -22.9%.

As for `CC1C=CCCC1COC(=O)C(=O)OCC1CC=CCC1C` (stereo not given), the growth inhibition is 9.25%.

With `CCN(CC)c1ncnc2n[nH]nc12`, the growth inhibition is -27.9%.

For `COC1(OC)C(c2ccc(Cl)cc2)C(C#N)(C#N)C1(OC)OC` (stereo not given), the growth inhibition was -48.4%.

In the case of `Cc1cc(Br)cc(C)c1NC(=O)C(=O)C1C(=O)C(CC2C(=O)c3ccccc3C2=O)C(=O)CC1(C)C` (stereo not given), the growth inhibition is -5.7%.

Turning to `CCN(CC)CCCNc1ncnc2onc(C)c12`, the growth inhibition is 6.15%.

Turning to `CC(C)CC(CCl)Cc1nc2ccccc2[nH]1` (stereo not given), the growth inhibition was 14.9%.

`COc1ccc(OCOCOc2ccc(OC)cc2)cc1`: the growth inhibition was -285%.

For the molecule `CCN(CC)Cc1cc(N)cc(N=Nc2ccc3c(c2)c2ccccc2n3CC)c1O`, the growth inhibition is 27.7%.

As to `CCOC(=O)CNC(=O)NC`, the growth inhibition is -11.7%.

Regarding `S=P(c1ccccc1)(c1ccccc1)C(P(c1ccccc1)c1ccccc1)P(c1ccccc1)c1ccccc1`, the growth inhibition was 49.7%.

With `c1ccc(N2CCN(c3ccccn3)CC2)nc1`, the growth inhibition was -21.5%.

Regarding `O=C(Nc1nc(C23CC4CC(CC(C4)C2)C3)cs1)c1cc2cc([N+](=O)[O-])ccc2oc1=O`, the growth inhibition is -34.7%.

Take `CCCCCCC(O)CCCCCCCCCCCO` (stereo not given): the growth inhibition was -43%.

`O=C(Cc1ccccc1)Nc1ccc([N+](=O)[O-])cc1Cl`: the growth inhibition was 2.1%.

As for `CNC(=O)CCC(=O)O`, the growth inhibition is -2.7%.

In the case of `OC1(c2ccc(-c3ccc(-c4ccc(C5(O)C(c6ccccc6)=C(c6ccccc6)C(c6ccccc6)=C5c5ccccc5)cc4)cc3)cc2)C(c2ccccc2)=C(c2ccccc2)C(c2ccccc2)=C1c1ccccc1`, the growth inhibition is -3.9%.

In the case of `Cc1cc(Br)c2c(c1N)C(=O)c1ccccc1C2=O`, the growth inhibition was -7.75%.
